# From PubChem BioAssay (Tox21)
# Inconclusive results are not listed. Values without a mark were called inactive. Calls come from the whole dose curve; as a rule, active = well fitted cell-killing curve with a large enough effect in the repeat runs; inconclusive = weak or mixed curves, or effect the other way; inactive = flat fitted curve, though single readings scatter.
# Experiment: qHTS assay to identify small molecule antagonists of the constitutive androstane receptor (CAR) signaling pathway - cell viability counter screen (AID 1224837); note: nearly all actives have a fitted effect of over 45% in size
# Settings: HepG2-CYP2B6-hCAR viability, CellTiter-Fluor, 23 h, co-treated with 50 nM CITCO; series mostly up to 92.4 µM; activity change, negative = cytotoxicity: at the top concentration
# Text: National Center for Advancing Translational Sciences [NCATS]
# NIH Chemical Genomics Center [NCGC]
# U.S. Environmental Protection Agency [EPA]
# National Institutes of Environmental Health Sciences [NIEHS]
# National Toxicology Program [NTP]
# U.S. Food and Drug Administration [FDA]
# The constitutive androstane receptor (CAR) is a nuclear receptor which regulates multiple drug metabolizing enzymes (DMEs) and transporters. Activating CAR will generally increase the transcription and subsequent translation of CYP2B6 and CYP3A4. These two DMEs represent about 50% of the drug metabolizing potential in the body. When CAR is deactivated, the metabolizing potential in the body will decrease, subsequently increasing the toxicity in the body or lowering the therapeutic potential of a pro-drug. Recently, there have also been studies performed indicating CARs role in energy metabolism and cancer therapy. Therefore, inhibiting CARs activity could have a potential effect on diabetes and cancer. Identifying environmental toxins and compounds which modulate CAR, through the use of the Tox21 10K compound collection, will be an important step in determining the toxicity and potential therapeutic effects these factors will have on the human body. To differentiate true CAR antagonists from cytotoxic substances, the assay is multiplexed with a cell viability assay.
# Tox21 Assay Protocol Summary:
# A double-stable (hCAR and CYP2B6-2.2kb) transfected cell line, derived from human hepatoma (HepG2) cells, was utilized for the duration of the quantitative high-throughput screens. The HepG2-CYP2B6-hCAR cells were dispensed at 2500 cells/4 uL/well in 1536-well white solid bottom plates using a Multidrop Combi. After the assay plates were incubated at 37 C/5% CO2 for 4 hrs, 23 nL of compounds at 15 concentrations (from 5-48 columns) or positive control (from 1 to 4 columns) were transferred to the assay plates using a Pintool station. One uL of CITCO (final concentration = 50 nM) was added, using a Flying Reagent Dispenser, inside each well. After a 23 hr incubation period at 37 C/5% CO2, 1 uL of CellTiter-Fluor reagent was added into each well of the assay plates using a Flying Reagent Dispenser. The fluorescence intensity in the plates was then measured using a ViewLux plate reader.
# % is set by controls: 0 for no effect and ±100 for the full control effect.
row,Compound,"activity change, negative = cytotoxicity"
1,O=Cc1ccc(O)c(O)c1O,-14.8% [at 42.5 µM]
2,CCN[C@H]1CN(CCCOC)S(=O)(=O)c2sc(S(N)(=O)=O)cc21,1.55% [at 42.5 µM]
3,CC(=O)Nc1ccc(C)c(Cl)c1,0.421%
4,CC(CNC1CCCCC1)OC(=O)c1ccccc1 (stereo not given),-6.44% [at 42.5 µM]
5,CCCCCOc1ccc(C2SC(=O)NC2=O)cc1OCC (stereo not given),4.23% [at 42.5 µM]
6,C[C@@H](N)C(=O)O,2.07% [at 42.5 µM]
7,CC1(O)CSC(C)(O)CS1 (stereo not given),-4.85%
8,CC(C)OC(C)C,-1.63%
9,CCCCCCCCCC/C=C/C#N,0.626%
10,CCCCNc1cc(C(=O)O)cc(S(N)(=O)=O)c1Oc1ccccc1,-1.32% [at 42.5 µM]
11,CC(Oc1c(Cl)cccc1Cl)C1=NCCN1 (stereo not given),-14.2% [at 42.5 µM]
12,CCCC1CCC(=O)O1 (stereo not given),-2.05%
13,CCOC(=O)c1cc(=O)c2c(OCC(COc3cccc4oc(C(=O)OCC)cc(=O)c34)OC(=O)[C@@H](N)CCCCN)cccc2o1,1.99% [at 42.5 µM]
14,CCN(O)CC,0.991%
15,CCCCNc1ccc(C(=O)OCCN(CC)CC)cc1,3.63% [at 42.5 µM]
16,CCOC(=O)CS,-30.3%
17,COC(C)CCO (stereo not given),5.17%
18,COC(=O)N[C@H](C(=O)N[C@@H](Cc1ccccc1)[C@@H](O)CN(Cc1ccc(-c2ccccn2)cc1)NC(=O)[C@@H](NC(=O)OC)C(C)(C)C)C(C)(C)C,-6.48% [at 42.5 µM]
19,CN1CCN(c2c(F)cc3c(=O)c(C(=O)O)cn(CCF)c3c2F)CC1,3.37% [at 42.5 µM]
20,CN1CCN(C2=Nc3cc(F)ccc3Cc3ccccc32)CC1,-17.1% [at 42.5 µM]

row,Compound,"activity change, negative = cytotoxicity"
1,COc1ccc(Nc2ccc(OC)cc2)cc1,-14.6%
2,c1ccc(CN(CC2=NCCN2)c2ccccc2)cc1,-12.7% [at 42.5 µM]
3,C[C@]12C(=O)OC(=O)[C@H]1[C@H]1C=C[C@@H]2C1,0%
4,COc1ccc2nc(NC(=O)Nc3ccccc3)sc2c1,-7.97% [at 42.5 µM]
5,COc1cc(Cl)ccc1Cl,1.8%
6,CC1=CC(=O)CC(C)(C)C1=O,3.35%
7,O=C(O)[C@@H](O)[C@H](O)[C@H](O)[C@@H](O)C(=O)O,-0.35% [at 42.5 µM]
8,CCN(CC)C(=O)N(CC)CC,-0.237%
9,CCCC(CCC)(C(=O)OCC)C(=O)OCC,5.69% [at 42.5 µM]
10,CCCCCCOc1ccc(N)cc1,0.313%
11,CC(C)S,0.282%
12,FC(F)(F)C(F)(F)C(F)(F)C(F)(F)C(F)(F)C(F)(F)C(F)(F)C(F)(F)Br,0.178% [at 42.5 µM]
13,CS(=O)(=O)c1ccc([C@@H](O)[C@@H](CF)NC(=O)C(Cl)Cl)cc1,2.97% [at 42.5 µM]
14,Cc1ccc(C)c(N)c1,1.47%
15,C=CC(C)(O)CC/C=C(\C)CCC=C(C)C (stereo not given),-6.75%
16,COc1cc(C)ccc1C(C)C,2.79%
17,COc1cc2c(cc1N)oc1ccccc12,-2.3%
18,CC(=O)N(CC(O)CN(C(C)=O)c1c(I)c(C(=O)NCC(O)CO)c(I)c(C(=O)NCC(O)CO)c1I)c1c(I)c(C(=O)NCC(O)CO)c(I)c(C(=O)NCC(O)CO)c1I (stereo not given),1.87% [at 42.5 µM]
19,CN1CCN(N)CC1,6.84% [at 42.5 µM]
20,COc1ccccc1N1CCN(CCCNc2cc(=O)n(C)c(=O)n2C)CC1,3.76% [at 42.5 µM]
